# Luciferase inh: Firefly luciferase inhibition profiling of diverse chemical library using quantitative high-throughput screening | Luciferin 4-monooxygenase (Photinus pyralis), P08659 | purified P. pyralis luciferase, luminescence, biochemical | Potency, µM (top dose mostly 115 µM), usual class: inhibitors | 2.5% of 76,000 active | AID 1347043, 2019; note: % is set by controls: 0 for no effect and ±100 for the full control effect; nearly all actives have a fitted effect of over 65% in size
#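 Purified 10nM P. pyralis luciferase with 10uM D-luciferin and 10uM ATP in 50mM Tris acetate pH 7.5, 10mM Mg acetate, 0.01% Tween-20, 0.05% BSA. qHTS titration; luminescence read by CCD imager.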
# SNCA expr inh: Primary qHTS assay for inhibitors of alpha-synuclein gene (SNCA) expression; HEK-293 SNCA-luciferase knock-in, luminescence, 24 h; Potency, µM (titrated, usually from 57.2 µM), for the others: at the top dose activity change, negative = inhibition, most hits filed as inhibitors; AID 1671194, 2021; 0.17% of 140,000 active;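 note: plate controls were DMSO cells for no effect and cell-free wells for full effect; nearly all actives have a fitted effect of over 45% in size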
# HEK293 tox: Cytotoxic Profiling in HEK 293 Cell Line of Diverse Libraries Using Quantitative High-Throughput Screening | 6.6% of 94,000 active | HEK 293 viability, ATP luminescence (CellTiter-Glo), 48-72 h | Potency, µM (doses to about 115 µM), for inactives: at the top dose activity change, negative = cytotoxicity, usual class: inhibitors; note: % is set by controls: 0 for no effect and ±100 for the full control effect; nearly all actives have a fitted effect of over 60% in size
#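 CellTiter-Glo luminescence (cellular ATP) was read after 48 or 72 hr of compound exposure at 37 degree Celsius. Cells were HEK 293 plated at 250 cells/well.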
# HEK293 viab: GF-AFC viability counterscreen for inhibitors of alpha-synuclein gene (SNCA) expression; HEK-293-SNCA-luc viability, GF-AFC fluorescence, 24 h; Potency, µM (titrated, usually from 57.1 µM), for the others: at the top dose activity change, negative = cytotoxicity, hits mostly cytotoxic; 0.12% of 150,000 active; AID 1671193, 2021;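 note: 0% = DMSO-treated cells and -100% = medium-only wells without cells; nearly all actives have a fitted effect of over 30% in size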
#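 HEK-293-SNCA-luc cells (1500/well) plated 24 h, then exposed 24 h to a dilution series; GF-AFC added 30 min at 37C, fluorescence 405/540 nm; normalised to medium-only and DMSO wells, Hill fit.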
# hNpr1 antagonist: Natriuretic polypeptide receptor (hNpr1) antagonism - Primary qHTS | AID 1347048, 2019 | Potency, µM (series often up to 46.3 µM), for the others: at the top dose activity change, negative = inhibition, usual class: inhibitors | HEK293 hNpr1 GloSensor cGMP, ANP-stimulated luminescence | Atrial natriuretic peptide receptor 1 (Homo sapiens), P16066 | 1.6% of 76,000 active; calls by dose curve; note: % is set by controls: 0 for no effect and ±100 for the full control effect; nearly all actives have a fitted effect of over 60% in size
#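 HEK293 cells stably expressing human Npr1 and cGMP GloSensor pGS-40F, loaded 2 h with 2% GloSensor reagent, given compound 30 min at room temperature. Luminescence read before and 20 min after 0.1 nM hNppA.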
# 3T3 cytotox: Cytotoxic Profiling in NIH 3T3 Cell Line of Diverse Libraries Using Quantitative High-Throughput Screening; NIH 3T3 viability, CellTiter-Glo ATP luminescence, 48-72 h; Potency, µM (highest dose often 96.7 µM), without a hit: at the top dose activity change, negative = cytotoxicity, usual class: inhibitors; 4.3% of 94,000 active; note: % is set by controls: 0 for no effect and ±100 for the full control effect; nearly all actives have a fitted effect of over 55% in size
#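 Cells were seeded at 400 per well, treated with pin-transferred compound, and kept 48 or 72 hr at 37 °C before CellTiter-Glo addition and luminescence imaging of cellular ATP.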
# Npr1 antag conf: Natriuretic polypeptide receptor (hNpr1) antagonism - Confirmation. shares compounds with hNpr1 antagonist. HEK293 hNpr1 cGMP GloSensor luminescence, ANP-stimulated. Potency, µM (series often up to 57.6 µM), for the others: top-dose activity change, negative = inhibition, actives largely listed as inhibitors. 76% of 1,400 active; calls by dose curve; note: nearly all actives have a fitted effect of over 70% in size
# Npr2 selectivity: Natriuretic polypeptide receptor (hNpr2) antagonism - Subtype selectivity assay | HEK293 hNpr2 GloSensor cGMP luminescence, CNP-stimulated | shares compounds with hNpr1 antagonist | Potency, µM (highest dose often 57.6 µM), inactives show at the top dose activity change, negative = inhibition, most hits filed as inhibitors | AID 1347046, 2019 | 67% of 1,400 active; calls by dose curve; note: nearly all actives have a fitted effect of over 70% in size
# FLuc inh counter: Natriuretic polypeptide receptor (hNpr1) antagonism - Confirmation firefly luciferase (FLuc) inhibition counterscreen; Potency, µM (series often up to 57.6 µM), inactives show at the top dose activity change, negative = inhibition, most hits filed as inhibitors; purified FLuc enzyme, luminescence, Km substrate; 0.7% of 1,400 active; AID 1347047, 2019; shares compounds with hNpr1 antagonist; note: 0% is about no effect
# GloSensor ctrl: Natriuretic polypeptide receptor (hNpr1) antagonism - Counterscreen GloSensor control cell line. Potency, µM (highest dose often 57.6 µM), for inactives: at the top dose activity change, negative = inhibition, usual class: inhibitors. shares compounds with hNpr1 antagonist. 69% of 1,400 active. HEK293 GloSensor cGMP, SNP-stimulated, luminescence; calls by dose curve; note: % is set by controls: 0 for no effect and ±100 for the full control effect; nearly all actives have a fitted effect of over 70% in size
# * = called active by the depositor; i = inactive; ? = inconclusive; . = not tested or not shown; [ ] = another dose, or the depositor's remark. Compounds with a hit are over-represented: about 7.4% of the library has one in this group of screens. Unless noted, calls come from the whole dose curve; as a rule, active = well fitted curve in the direction sought with a large enough effect; inconclusive = small, poorly fitted or top-dose-only effect, or another doubt; inactive = no such curve, though single readings can be large; an effect the other way counts as inactive or inconclusive. Potency is the fitted concentration of half-maximal effect.
SMILES,Luciferase inh,SNCA expr inh,HEK293 tox,HEK293 viab,hNpr1 antagonist,3T3 cytotox,Npr1 antag conf,Npr2 selectivity,FLuc inh counter,GloSensor ctrl
O=C(CC1CCCCN(Cc2ccccc2)C1=O)N1CCN(c2ccc(F)cc2)CC1 (stereo not given),i,-16%,?,-1%,11µM*,-27%,24µM*,22µM*,1%,22µM*
Cc1cccc(CNC(=O)c2csc(N3CCN(c4ccccc4)CC3)n2)c1,i,-10%,40µM*,-19%,13µM*,?,24µM*,24µM*,-1%,22µM*
Cc1ccc(S(=O)(=O)N2CCC(n3cnnc3-c3ccccc3)CC2)cc1C,i,-18%,?,0%,-23%,?,?,?,-1%,-4%
COc1ccc(CN2CC3(CCN(C(=O)c4cn[nH]c4-c4ccc(F)cc4)CC3)C2=O)cc1,i,-12%,28µM*,-23%,11µM*,?,14µM*,19µM*,-4%,12µM*
COc1ccc(CCNC(=O)c2ccc3nnc(-c4ccc(F)cc4)n3c2)cc1,.,92%,-12%,-2%,.,-23%,.,.,.,.
COc1cccc(N2CCN(c3nc(C(=O)NCc4cccc(C)c4)cs3)CC2)c1,i,-26%,?,?,13µM*,?,12µM*,11µM*,-3%,12µM*
CCOc1cc(-c2noc(-c3ncn4c3COC(c3ccc(OC)cc3)C4)n2)ccc1OC (stereo not given),i,-3%,-31%,-18%,3%,-29%,.,.,.,.
CO[C@H]1C(=O)N(C(C)C)[C@H]1C1CCN(C(=O)Cc2ccccc2)CC1,.,12%,-4%,?,.,-8%,.,.,.,.
COc1ccc(C(=O)Nc2ccc(-c3noc([C@@H]4CCCN4CCCc4ccccc4)n3)cn2)cc1,i,10%,16µM*,-16%,13µM*,?,17µM*,19µM*,-24%,14µM*
CC(=O)N1CCN(C(=O)CCC2CCN(c3cc(NC4CC4)ncn3)CC2)CC1,i,-27%,?,-4%,?,-24%,.,.,.,.
